Molecules are shown by their SMILES. Where “and” joins values, the source holds several entries; their conditions need not be identical. Equal values may be shown once. Calls of active or inactive are those of the source.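 The calls were made as follows, unless noted: active = compounds whose cell count with miR-34 switched on is under 0.7 times the count with it off; inactive = the rest.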 Where a SMILES comes first, the peptide text is derived from it. The star is where a group is joined. Cbz = O=C(OCc1ccccc1)*; CH2F = FC*

A short description of assay [1]: sensitizers of A549 cells to miR-34 induction, primary screen, imaging, A549 dox-inducible miR-34, nuclei and caspase counts (AID 1347080). As to conditions: A549 miR-34 inducible, Hoechst nuclei count, 48 h.
Assay [2] can be described thus: survival rescue of mitochondrial mutant cells in low glucose, primary screen, MELAS cybrids, Rieske KO mouse fibroblasts, CellTiter-Glo (AID 1508586;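 active = mean z-score across replicates of 1.96 or higher in either the MELAS or the Rieske mutant cell line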;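 also: z relative to plate mean and SD of compound and empty wells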).
Where [3] appears, read: stronger effect = lower value, cell number ratio, induced over uninduced.
Where [4] appears, read: measured here: relative caspase fold change +Dox/-Dox.
Setting [5] is: measured here: total cells with miR-34 induction, stronger effect = lower value.
The mark [6] stands for this setting: measured here: total cells without miR-34 induction.
Where [7] appears, read: MELAS cybrid survival, CellTiter-Glo 48 h, stronger effect = higher value.
Where [8] appears, read: Rieske KO mouse fibroblast survival, CellTiter-Glo 72 h.
Also: test concentration not given here.

On to `CC1CCO[C@H]2Cn3cc(C(=O)NCc4ccc(F)cc4F)c(=O)c(O)c3C(=O)N12` (stereo partly specified), for which the fold change is 1 (inactive) in assay [1] (setting [3]) and 0.731 in assay [1] (setting [4]). The cell count came to 8400 in assay [1] (setting [5]) and 8370 in assay [1] (setting [6]). Moreover, the z-score in assay [2] (setting [7]) is -0.34 (inactive); in assay [2] (setting [8]), 0.66.
As for `Cc1ccc(Cl)cc1N(CC(=O)Nc1c(F)cccc1F)S(C)(=O)=O`, the fold change is 0.888 (inactive) in assay [1] (setting [3]) and 0.518 in assay [1] (setting [4]). The cell count in assay [1] (setting [5]) worked out at 8090; in assay [1] (setting [6]), 9110. Further, the z-score in assay [2] (setting [7]) was -0.403 (inactive); in assay [2] (setting [8]) it was 0.642.
Turning to `COc1c(C)c2c(c(O)c1CC=C(C)CCC(=O)O)C(=O)OC2`, the fold change in assay [1] (setting [3]) is 1.08 (inactive); in assay [1] (setting [4]), 0.86. Further, the cell count in assay [1] (setting [5]) stood at 3150; in assay [1] (setting [6]) it was 2920. Besides, the values for the z-score in assay [2] (setting [7]) and in assay [2] (setting [8]) were 0.238 (inactive) and 0.269, respectively.
On to `CC(Cc1cc2c(c(C(N)=O)c1)N(CCCO)CC2)NCCOc1ccccc1OCC(F)(F)F` (stereo unspecified), for which the fold change in assay [1] (setting [3]) was 0.869 (inactive); in assay [1] (setting [4]), 0.814. Also, the cell count in assay [1] (setting [5]) amounted to 6950; in assay [1] (setting [6]), 8000. Besides, the z-score was -0.42 (inactive) in assay [2] (setting [7]) and -0.511 in assay [2] (setting [8]).
Take `CC1CC(C(=O)O)C2CC[C@]3(C)C(=CC[C@H]4[C@@]5(C)CCC(O)C(C)(C)[C@@H]5CC[C@]43C)[C@H]2C1C` (stereo partly specified): the fold change was 0.867 (inactive) in assay [1] (setting [3]) and 0.88 in assay [1] (setting [4]). For the same compound, the cell count in assay [1] (setting [5]) came to 8220; in assay [1] (setting [6]), 9470. The z-score in assay [2] (setting [7]) was -0.234 (inactive); in assay [2] (setting [8]) it was 0.804.
As to `CC1C[C@H]2[C@@H]3CCC4=CC(=O)C=C[C@]4(C)[C@@H]3C(=O)C[C@]2(C)[C@]1(O)C(=O)CO` (stereo partly specified), the fold change was 1.57 (inactive) in assay [1] (setting [3]) and 0.521 in assay [1] (setting [4]). In addition, the cell count came out at 7500 in assay [1] (setting [5]) and 4760 in assay [1] (setting [6]). Besides, the z-score in assay [2] (setting [7]) was -0.4 (inactive); in assay [2] (setting [8]) it was 0.152.
`C[C@@]12C(=O)N(c3ccc(C(=O)Nc4cccc5cccnc45)cc3)C(=O)[C@@H]1C1C=CC2C1` (stereo partly specified): the fold change in assay [1] (setting [3]) is 1.75 (inactive); in assay [1] (setting [4]) it was 0.793. The cell count turned out to be 7280 in assay [1] (setting [5]) and 4160 in assay [1] (setting [6]). Further, the figures for the z-score in assay [2] (setting [7]) and in assay [2] (setting [8]) were 0.0501 (inactive) and -0.119, respectively.
Regarding `Cc1[nH]nc2ccc(-c3cncc(OCC(N)Cc4ccccc4)c3)cc12` (stereo unspecified), the figures for the fold change in assay [1] (setting [3]) and in assay [1] (setting [4]) were 1.1 (inactive) and 0.572, respectively. Further, the cell count in assay [1] (setting [5]) was 1470; in assay [1] (setting [6]), 1330. Further, the z-score in assay [2] (setting [7]) was 1.05 (inactive); in assay [2] (setting [8]), -3.52.
Take `N#Cc1c(Oc2ccc(F)c(NC(=O)Cc3cccc(C(F)(F)F)c3)c2)ccc2nc(NC(=O)C3CC3)sc12`: the fold change was 1.2 (inactive) in assay [1] (setting [3]) and 0.284 in assay [1] (setting [4]). Also, the values for the cell count in assay [1] (setting [5]) and in assay [1] (setting [6]) were 2200 and 1840, respectively. The z-score in assay [2] (setting [7]) is -0.453 (inactive); in assay [2] (setting [8]), 0.158.
`O=C1O[C@H](C(O)CO)C(O)C1O` (stereo partly specified): the figures for the fold change in assay [1] (setting [3]) and in assay [1] (setting [4]) were 0.859 (inactive) and 0.731, respectively. For the same compound, the cell count in assay [1] (setting [5]) came to 8460; in assay [1] (setting [6]) it was 9850. The z-score in assay [2] (setting [7]) was -0.207 (inactive); in assay [2] (setting [8]), -0.154.
As for `CNC(C)C(=O)NC(C(=O)N1CCCC1C(=O)Nc1snnc1-c1ccccc1)C1CCCCC1` (stereo unspecified), the fold change in assay [1] (setting [3]) is 0.982 (inactive); in assay [1] (setting [4]) it was 0.55. Moreover, the cell count in assay [1] (setting [5]) worked out at 8360; in assay [1] (setting [6]) it was 8510. The z-score in assay [2] (setting [7]) was -0.276 (inactive); in assay [2] (setting [8]), -0.145.
Turning to `Oc1ccc(C2COc3cc(O)ccc3C2)cc1` (stereo unspecified), the fold change was 1.04 (inactive) and 0.979 (inactive) in assay [1] (setting [3]); 1.09 and 0.678 in assay [1] (setting [4]). Also, the cell count in assay [1] (setting [5]) is 6090 and 7580; in assay [1] (setting [6]), 5860 and 7740. The z-score was -0.326 (inactive) in assay [2] (setting [7]) and -0.182 in assay [2] (setting [8]).
For the compound `COC1C[C@H]2CCC(C)[C@@](O)(O2)C(=O)C(=O)N2CCCC[C@H]2C(=O)OC(C(C)CC2CCC(OC(=O)C(C)(CO)CO)C(OC)C2)CC(=O)C(C)C=C(C)C(O)C(OC)C(=O)C(C)CC(C)C=CC=CC=C1C` (stereo partly specified), the fold change in assay [1] (setting [3]) is 1.08 (inactive); in assay [1] (setting [4]) it was 0.974. Also, the cell count in assay [1] (setting [5]) is 3980; in assay [1] (setting [6]), 3690. The figures for the z-score in assay [2] (setting [7]) and in assay [2] (setting [8]) were 0.432 (inactive) and 0.402, respectively.
For `CCc1ccc(C=C2SC(=S)NC2=O)cc1`, the fold change in assay [1] (setting [3]) was 0.911 (inactive); in assay [1] (setting [4]), 0.424. The cell count in assay [1] (setting [5]) amounted to 7750; in assay [1] (setting [6]), 8500. Moreover, the z-score in assay [2] (setting [7]) was -0.119 (inactive); in assay [2] (setting [8]), 0.267.
As to `CCC(C)C(=O)OC1CC(C)C=C2C=CC(C)C(CCC3CC(O)CC(=O)O3)[C@H]21` (stereo partly specified), the fold change in assay [1] (setting [3]) was 1.2 (inactive); in assay [1] (setting [4]), 0.613. Moreover, the cell count in assay [1] (setting [5]) is 3590; in assay [1] (setting [6]), 2990. In addition, the z-score was -0.367 (inactive) in assay [2] (setting [7]) and -1.71 in assay [2] (setting [8]).
As to `CCC(C)[C@H]1O[C@]2(CCC1C)CC1C[C@@H](CC=C(C)C(O[C@H]3CC(OC)C(O[C@H]4CC(OC)C(O)C(C)O4)C(C)O3)C(C)C=CC=C3CO[C@@H]4C(O)C(C)=C[C@H](C(=O)O1)[C@]34O)O2` (stereo partly specified), the fold change in assay [1] (setting [3]) was 1.18 (inactive); in assay [1] (setting [4]), 0.443. The figures for the cell count in assay [1] (setting [5]) and in assay [1] (setting [6]) were 3750 and 3170, respectively. Moreover, the figures for the z-score in assay [2] (setting [7]) and in assay [2] (setting [8]) were -0.0305 (inactive) and 0.298, respectively.
`O=S(=O)(c1ccccc1)c1cnc2c(N3CCNCC3)cccc2c1`: the fold change in assay [1] (setting [3]) was 0.946 (inactive); in assay [1] (setting [4]) it was 0.61. Moreover, the results for the cell count in assay [1] (setting [5]) and in assay [1] (setting [6]) were 7690 and 8130, respectively. In addition, the z-score in assay [2] (setting [7]) was -0.577 (inactive); in assay [2] (setting [8]), -0.0242.
For `C=C(C)C1CC[C@]2(C(=O)O)CC[C@]3(C)[C@H](CC[C@@H]4[C@@]5(C)CCC(O)C(C)(C)[C@@H]5CC[C@]43C)[C@@H]12` (stereo partly specified), the values for the fold change in assay [1] (setting [3]) and in assay [1] (setting [4]) were 0.87 (inactive) and 0.918, respectively. Moreover, the results for the cell count in assay [1] (setting [5]) and in assay [1] (setting [6]) were 6780 and 7790, respectively. The values for the z-score in assay [2] (setting [7]) and in assay [2] (setting [8]) were -0.0804 (inactive) and -0.141, respectively.
In the case of `CCOC(=O)C(N)Cc1ccc(-c2cc(OC(c3ccc(Cl)cc3-n3ccc(C)n3)C(F)(F)F)nc(N)n2)cc1` (stereo unspecified), the fold change was 0.982 (inactive) in assay [1] (setting [3]) and 0.783 in assay [1] (setting [4]). The results for the cell count in assay [1] (setting [5]) and in assay [1] (setting [6]) were 8120 and 8260, respectively. Also, the z-score is 0.073 (inactive) in assay [2] (setting [7]) and 0.184 in assay [2] (setting [8]).
As for `COC(=O)CC(NC(=O)C(C)NC(=O)C(NC(=O)OCc1ccccc1)C(C)C)C(=O)CF` (stereo not drawn) (Cbz-Val-Ala-Asp(OMe)-CH2F; configuration not given here), the results for the fold change in assay [1] (setting [3]) and in assay [1] (setting [4]) were 0.936 (inactive) and 0.758, respectively. Further, the cell count in assay [1] (setting [5]) turned out to be 8620; in assay [1] (setting [6]), 9210. Besides, the z-score in assay [2] (setting [7]) is -0.172 (inactive); in assay [2] (setting [8]), -0.115.
For `CC(C)c1nc(N(C)S(C)(=O)=O)nc(-c2ccc(F)cc2)c1C=CC(O)CC(O)CC(=O)O` (stereo unspecified), the figures for the fold change in assay [1] (setting [3]) and in assay [1] (setting [4]) were 0.92 (inactive) and 0.647, respectively. The cell count was 8010 in assay [1] (setting [5]) and 8710 in assay [1] (setting [6]). Further, the z-score in assay [2] (setting [7]) was 0.606 (inactive); in assay [2] (setting [8]), -0.0253.
